# Compound activity deposited in PubChem by National Center for Advancing Translational Sciences (NCATS).
# EPAC1 antag = antagonists of human EPAC1 | EPAC1 GEF assay, Rap1b-BODIPY-GDP exchange fluorescence | Potency, µM (doses to about 115 µM), for the others: at the highest dose activity change, negative = inhibition, most hits filed as inhibitors | hit rate 0.14% among 360,000;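 note: plate controls were vehicle for no effect and positive control for full effect; nearly all actives have a fitted effect of over 50% in size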
# USP1 inh = inhibitors of human USP1/UAF1 deubiquitinase; O94782; recombinant USP1/UAF1, Ub-Rhodamine cleavage fluorescence; Potency, µM (doses to about 57.1 µM), for the others: at the top dose activity change, negative = inhibition, usual class: inhibitors; hit rate 0.23% among 390,000; AID 743255; note: % is set by controls: 0 for no effect and ±100 for the full control effect; nearly all actives have a fitted effect of over 60% in size
# Target sequence (O94782 whole entry, looked up): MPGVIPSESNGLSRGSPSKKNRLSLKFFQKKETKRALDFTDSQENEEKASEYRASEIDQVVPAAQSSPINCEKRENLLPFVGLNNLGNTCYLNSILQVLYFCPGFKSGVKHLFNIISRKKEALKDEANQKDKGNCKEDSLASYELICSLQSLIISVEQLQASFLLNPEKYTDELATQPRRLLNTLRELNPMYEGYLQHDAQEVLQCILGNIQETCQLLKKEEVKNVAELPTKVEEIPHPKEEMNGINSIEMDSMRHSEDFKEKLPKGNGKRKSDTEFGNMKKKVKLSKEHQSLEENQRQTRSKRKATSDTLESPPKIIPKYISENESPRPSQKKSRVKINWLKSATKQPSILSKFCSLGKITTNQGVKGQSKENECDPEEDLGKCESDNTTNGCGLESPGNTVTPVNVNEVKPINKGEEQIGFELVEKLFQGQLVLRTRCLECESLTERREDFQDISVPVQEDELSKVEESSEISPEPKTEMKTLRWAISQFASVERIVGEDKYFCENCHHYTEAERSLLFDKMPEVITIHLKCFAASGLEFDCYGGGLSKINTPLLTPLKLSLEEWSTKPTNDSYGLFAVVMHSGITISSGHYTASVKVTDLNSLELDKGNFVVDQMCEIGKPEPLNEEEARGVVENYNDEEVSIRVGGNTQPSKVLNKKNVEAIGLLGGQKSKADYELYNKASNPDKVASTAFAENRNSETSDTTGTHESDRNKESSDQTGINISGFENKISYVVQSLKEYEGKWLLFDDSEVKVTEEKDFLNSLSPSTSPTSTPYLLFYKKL
#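 Step one: compound is pinned into 1nM USP1/UAF1 in HEPES pH 7.8 buffer with TCEP. Step two: 15 min room-temperature incubation. Step three: Ub-Rho (150nM final) starts cleavage, tracked by fluorescence over six one-minute reads.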
# EPAC2 ag = EPAC2 (human) agonism | Q8WZA2 | EPAC2 activation, biochemical qHTS; response scale: 100% = 6.5 mM cAMP response | Potency, µM (doses to about 154 µM), without a hit: at the highest dose activation, actives largely listed as activators | hit rate 0.079% among 360,000; note: nearly all actives have a fitted effect of over 50% in size
#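 Nucleotide exchange monitored as fluorescence drop when BODIPY-GDP leaves Rap1B. Reaction: 100 nM EPAC2, 250 nM RAP1B-BODIPY-GDP, 50 uM GDP, room temperature, kinetic read over 30 min. Activity expressed relative to 6.5 mM cAMP.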
# EPAC2 antagonist = antagonists of human EPAC2 | Q8WZA2 | EPAC2 GEF exchange of Rap1B-BODIPY-GDP, fluorescence | Potency, µM (highest dose often 114 µM), for the others: top-dose activity, negative = inhibition, most hits filed as inhibitors | hit rate 0.18% among 360,000; note: % is set by controls: 0 for no effect and ±100 for the full control effect; nearly all actives have a fitted effect of over 45% in size
# EPAC1 agonist = agonists of human EPAC1; O95398; EPAC1 agonist qHTS, biochemical assay; response scale: 100% = response to 6.5 mM cAMP; Potency, µM (titrated, usually from 154 µM), inactives show top-dose activation, usual class: activators; hit rate 0.073% among 360,000; AID 720707; note: nearly all actives have a fitted effect of over 60% in size
#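 Nucleotide exchange by EPAC1 (100 nM) on Rap1B–BODIPY-GDP (250 nM) in the presence of 50 uM GDP is tracked fluorescently at 480/540 nm over 30 min. Signals are normalized to a 6.5 mM cAMP control.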
# * = called active by the depositor; u = inconclusive; x = not tested or not shown; [ ] = remark or other dose. In the library only some 0.49% were active in any assay of this set; here they are far more common. Calls come from the whole dose curve; as a rule, active = well fitted curve in the direction sought with a large enough effect; inconclusive = small, poorly fitted or top-dose-only effect, or another doubt; inactive = no such curve, though single readings can be large; an effect the other way counts as inactive or inconclusive. Potency is the fitted concentration of half-maximal effect.
SMILES,EPAC1 antag,USP1 inh,EPAC2 ag,EPAC2 antagonist,EPAC1 agonist
Cc1cccc(OCC(=O)Nc2cccc(C(=O)OCc3cc(=O)n4c(C)csc4n3)c2)c1,x,-6.2%,x,x,x
COc1cccc(N2CCN(C(=O)Cn3cnc4onc(-c5ccc(F)cc5)c4c3=O)CC2)c1,x,-14.8%,x,x,x
COC(=O)c1ccc(-c2ccc(C(c3c(C)[nH][nH]c3=O)c3c(C)[nH][nH]c3=O)o2)cc1,-27.8%,28.2µM*,7.1%,-25.0%,12.8%
CS(=O)(=O)n1nc(-c2ccco2)nc1NCc1ccccc1Cl,x,-18.5%,x,x,x
Oc1sc(C=Nc2ccccc2)c2ccccc12,8.2%,28.2µM*,u,14.7%,13.2%
COC(=O)CN1C(=O)S/C(=C/c2ccc(N3CCCCC3)o2)C1=O,11.8%,28.2µM*,12.8%,144.0%,8.7%
CCOC(=O)c1c(NC(=O)/C=C/C(=O)O)sc(C)c1-c1ccc(C(C)(C)C)cc1,56.2µM*,31.6µM*,-17.8%,u,-11.6%
O/C=c1\ccc2cccc3nc(C(F)(F)F)nc1c23,18.2%,22.4µM*,u,82.1%,89.1µM*
COC(=O)/N=C(/Cc1ccc(OC)cc1)c1ccc(OC)cc1,-7.6%,-22.0%,13.8%,56.2µM*,9.4%
O=c1[nH]cc(N=Cc2cc(Cl)cc(Cl)c2O)c(=O)[nH]1,-6.0%,u,-7.7%,-17.3%,100µM*
CC(C)(C)C1CCc2c(sc(NC(=O)c3noc4c3CCCC4)c2C#N)C1 (stereo not drawn),x,-14.5%,x,x,x
CC1CCN(S(=O)(=O)c2ccc3c(c2)N(CC(=O)Nc2ccc(F)c(Cl)c2)C(=O)CO3)CC1,x,-13.5%,x,x,x
COC1=CC(=O)c2ccccc2C1=O,-22.2%,12.6µM*,9.6%,-0.4%,-11.6%
COc1ccc(Cl)cc1NC(=O)C1CCN(c2ncnc3c2nc2n3CCCCC2)CC1,x,-1.5%,x,x,x
C=CCN=c1scc(-c2ccco2)n1/N=C/c1ccc(O)c(O)c1O,56.2µM*,-20.1%,1.5%,-20.0%,20.4%
O=C(NCc1cccc(F)c1)c1cccc2c1C(=O)c1ccc(N3CCC(Cc4ccccc4)CC3)cc1S2(=O)=O,112.7%,7.94µM*,-74.9%,117.4%,-69.1%
O=c1ccc(-c2ccccc2)nn1Cc1ccc(Cl)cc1,-5.7%,-21.9%,9.1%,35.5µM*,5.1%
C#CCSc1nc2sc3c(c2c(=O)n1-c1cccc(OC)c1)CCN(C(C)=O)C3,x,-20.4%,x,x,x
NC(=O)c1sc(=S)n2c1[nH]c(=O)c1sccc12,u,-20.7%,-3.6%,39.8µM*,10.0%
CCCCCCCCN1C(=O)[C@H](CC(=O)NCc2ccc(OC)c(OC)c2)C[C@@]2(C(=O)OC)CCCCC=C12,-27.9%,x,-9.6%,37.7µM*,-24.5%
CN(C)c1ccc(-c2cc3ccccc3c(=O)o2)cc1,11.7%,-27.1%,100µM*,93.8%,-0.6%
COc1ccc(NC(=O)CSc2nc3nc(-c4cccs4)cc(C(F)(F)F)c3c(=O)[nH]2)c(OC)c1,31.6µM*,-6.5%,-8.4%,-17.7%,8.5%
CCOc1ccccc1N1CCN(C(=O)c2cc(-c3cc(OC)ccc3OC)nc3ccccc23)CC1,u,15.8µM*,8.6%,-2.1%,6.8%
O=C(C=Cc1ccccc1)c1c[nH]c2ccccc2c1=O,79.4µM*,-11.9%,3.8%,-0.7%,0.4%
CN1CCC/C1=C/C=C1\SC(=S)NC1=O,111.2%,25.1µM*,112µM*,28.0%,63.1µM*
SMILES,EPAC1 antag,USP1 inh,EPAC2 ag,EPAC2 antagonist,EPAC1 agonist
S=c1[nH]nc(-c2cc(-c3ccccc3)n[nH]2)n1/N=C/c1cccc(Cl)c1,50.1µM*,u,3.4%,-20.6%,89.1µM*
CC(=O)c1ccc(NC(=O)c2sc(-n3nc(C)c(Cc4ccccc4)c3C)nc2C)cc1,x,1.6%,x,x,x
COc1ccc(N(Cc2nnc3n2CCCCC3)C(=O)Nc2ccc(Cl)cc2)cc1Cl,x,-24.3%,x,x,x
CN(C)c1ccc(CNC(=O)c2cccc(NC(=O)N3CCSc4ncccc43)c2)cc1,x,-7.7%,x,x,x
COc1ccc(NC(=O)/C(C#N)=C/c2ccc(C)o2)cc1,x,-26.4%,x,x,x
CCCS(=O)(=O)NCCc1sc2nc(-c3ccc(F)cc3)nn2c1C,x,-15.9%,x,x,x
O=C1NC(=S)SC1=Cc1cccs1,u,u,8.4%,u,-10.4%
Cn1cc(/C=C/C(=O)c2ccccc2)c2ccccc21,-10.5%,-13.6%,13.4%,-1.7%,12.7%
CCc1ccc(C(=O)c2cn(CC(=O)Nc3ccc(OC)c(OC)c3)c3ccc(C)cc3c2=O)cc1,x,-24.5%,x,x,x
O=C1C(O)=C(O)C(=O)c2ccccc21,u,15.8µM*,12.8%,u,-31.3%
Cc1ccc(NC(=O)COC(=O)Cn2c(C)csc2=O)c([N+](=O)[O-])c1,-2.9%,-20.5%,6.8%,12.2%,100µM*
CCN(CC)c1ccc(NS(=O)(=O)c2cc3[nH]c(=O)c(=O)[nH]c3cc2C)c(C)c1,x,-14.4%,x,x,x
CC1CCN(C(=O)CSc2nnc(CN3CCOCC3)n2-c2ccccc2)CC1,31.6µM*,-0.7%,-5.9%,2.2%,8.6%
COc1cccc(-c2nc(C(N)=O)c3c(n2)n(-c2ccc4c(c2)OCO4)c(=O)n3C)c1OC,x,-14.4%,x,x,x
Cc1cc(C)c(S(=O)(=O)/N=C2/C=C(SCC(=O)O)C(=O)c3ccccc32)cc1C,u,25.1µM*,9.3%,-15.3%,19.6%
Oc1ccc(Br)cc1C=Nc1cccn2cc(-c3ccccc3)nc12,0.1%,-1.8%,-16.9%,79.4µM*,2.5%
O=C(Nc1ccc(N2CCOCC2)cc1)c1cccc2c(Br)cccc12,1.3%,-9.8%,7.3%,5.3%,8.1%
CCOCCCn1c(=N)c(C(=O)NCc2cccnc2)cc2c(=O)n3cc(C)ccc3nc21,x,-34.8%,x,x,x
O=C(/C=C/c1ccc(-c2ccccc2[N+](=O)[O-])o1)c1ccco1,50.1µM*,-15.2%,12.3%,0.4%,3.8%
Oc1ccccc1-c1nc(NCc2cccnc2)c2ccccc2n1,-11.6%,-3.6%,2.8%,-12.3%,18.6%
CCNc1cccc2c1C(=O)N(C)C2=O,18.1%,15.8µM*,u,27.2%,u
O=C1C=C(Nc2cccc3cccnc23)c2ccccc2C1=O,u,17.8µM*,5.6%,-25.0%,1.3%
COC(=O)c1ccc([C@H]2Nc3ccc(S(=O)(=O)Nc4ccc(F)cc4)cc3[C@H]3C=CC[C@H]32)cc1,x,-2.0%,x,x,x
CNc1snc(C)c1C(=O)OCC(=O)Nc1ccc(C)cc1F,-8.4%,-23.0%,-7.8%,-2.9%,56.2µM*
Cc1ccc(Nc2c(-c3cc(Br)ccc3F)nc3cc(C)ccn23)cc1,x,-21.9%,x,x,x
CCOC(=O)c1c(N2C(=O)Nc3cc(Cl)c(Cl)cc3N2O)sc2c1CCCCC2,50.1µM*,-7.0%,-19.2%,-29.4%[57.1 µM],-12.1%
